# IMPase cell inh: qHTS Assay for Identifying the Cell-Membrane Permeable IMPase Inhibitors; Inositol monophosphatase 1 (Rattus norvegicus), P97697; CHO-M1 cells, IP1 accumulation, HTRF TR-FRET ratio; inhibition (IP1 accumulation), % at 46.1 µM; 120,000 tested, under 10 active; AID 901, 2007; active means well fitted curve in the direction sought with a large enough effect in the signal ratio, not every such curve was filed as active; inconclusive means small, poorly fitted or top-dose-only effect, or a change in a side signal; inactive means no such curve, though single readings can be large or run the other way; the % refers to the signal ratio;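 further: cells stimulated with carbachol in lithium chloride buffer; plate controls were DMSO basal wells for no effect and reference inhibitor wells for full effect; higher means more IMPase inhibition seen as more IP1 and lower FRET ratio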
# Target sequence (P97697 whole entry, looked up): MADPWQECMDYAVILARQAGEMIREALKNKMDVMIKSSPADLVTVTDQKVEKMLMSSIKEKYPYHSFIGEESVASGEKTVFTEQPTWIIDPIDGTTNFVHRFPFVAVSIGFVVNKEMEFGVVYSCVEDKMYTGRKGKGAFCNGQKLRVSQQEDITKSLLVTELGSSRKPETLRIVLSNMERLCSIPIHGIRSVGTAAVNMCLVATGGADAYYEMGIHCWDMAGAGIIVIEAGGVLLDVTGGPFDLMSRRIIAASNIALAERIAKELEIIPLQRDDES
#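 The IP-One HTRF competitive assay in carbachol-stimulated CHO-M1 cells quantifies cellular IP1. Compounds spanned up to 46 uM final, and activity is expressed as AC50 from concentration-response fits of the ratio and donor data.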
# ALDH1A1 block: qHTS Assay for Inhibitors of Aldehyde Dehydrogenase 1 (ALDH1A1); Aldehyde dehydrogenase 1A1 (Homo sapiens), P00352; Purified ALDH1A1, NADH fluorescence, propionaldehyde substrate; Potency, µM (titrated, usually from 75.3 µM), without a hit: at the highest dose activity, negative = inhibition, usual class: inhibitors; 220,000 compounds, 7.3% hits;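 further: potency means the concentration at half of the fitted maximal effect; plate controls were no enzyme wells and a reference inhibitor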
# HPGD block: qHTS Assay for Inhibitors of HPGD (15-Hydroxyprostaglandin Dehydrogenase). purified HPGD, NADH fluorescence kinetic, PGE2 substrate. Potency, µM, for inactives: at the highest dose activity change, negative = inhibition, actives largely listed as inhibitors. 150,000 compounds, 4.3% hits. AID 894, 2007; further: potency means the concentration at half of the fitted maximal effect
# Target sequence (P15428 whole entry, looked up): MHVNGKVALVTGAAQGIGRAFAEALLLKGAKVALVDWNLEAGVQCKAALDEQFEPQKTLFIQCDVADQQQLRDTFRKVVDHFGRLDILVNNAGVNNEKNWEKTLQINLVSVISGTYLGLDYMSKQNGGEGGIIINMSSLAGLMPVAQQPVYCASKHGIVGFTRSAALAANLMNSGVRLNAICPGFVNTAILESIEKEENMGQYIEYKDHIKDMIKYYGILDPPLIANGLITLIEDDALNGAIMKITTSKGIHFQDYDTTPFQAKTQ
#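 NADH formation kinetics: reaction with 30 uM PGE2 and 1 mM NAD+ (final), 20 nM enzyme, Tris-HCl pH 8 with Tween 20, after 15 min compound preincubation at room temperature. Fluorescence change, last versus first of five reads.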
# The depositor's hits bear a star; u = inconclusive; x = not tested or not shown; [ ] = dose if it differs, or a comment. Rows were chosen to be rich in hits. Some 9% of all compounds tested hit in one or more screens of this group. Unless noted, the call rests on the fitted dose curve; in most records, active means well fitted inhibition curve with a large enough effect (not every such curve was filed as active); inconclusive means small, poorly fitted or top-dose-only effect, or another doubt; inactive means no such curve, though single readings can be large or run the other way. Unless noted, on the % scale 0 is the no-effect control and ±100 the full control effect.
SMILES,IMPase cell inh,ALDH1A1 block,HPGD block
COc1ccccc1-c1n[nH]c(=S)n1-c1ccccc1,u,u,32µM*
COc1cc(/C=C2/SC(N)=NC2=O)ccc1Oc1ccc([N+](=O)[O-])cc1[N+](=O)[O-],-4,-1%,-11%
Cc1cc(C(=O)OCC(=O)Nc2ccccc2F)c(C)o1,-1,0%,-7%
CC(=O)c1nnn(-c2ccc([N+](=O)[O-])cc2)c1C,x,4%,x
COC(=O)N1CCC[C@@]2(CCN(C(=O)Nc3cccc(F)c3)C2)C1,x,6%,0%
COCCNC(=O)c1ccc2ccccc2n1,1,u,22µM*
CC1(C)Cc2c(C#N)c(OCC(=O)c3ccccc3)nc(-c3ccoc3)c2CO1,-9,0.28µM*,u
CC12C=CC3(O1)C(C(=O)N1CCCOC13)C2C(=O)O (stereo unspecified),x,4%,x
COc1ccc(CNC(=O)C2CCCN2S(=O)(=O)c2ccccc2)cc1 (stereo unspecified),5,12%,-8%
CCOc1cc(/C=C2\CCCC(C(=O)C(F)(F)F)=C2O)ccc1O,x,0.16µM*,-13%
CCC(OC(=O)CN1C(=O)C(=O)c2ccccc21)C(=O)Nc1ccc(S(N)(=O)=O)cc1 (stereo unspecified),x,0.089µM*,x
CN1CCN(C2=Nc3ccccc3Sc3ccc(Cl)cc32)CC1,x,5%,x
COc1ccc(OC)c(C2CC(=O)N3CN(c4cccc(Cl)c4C)CSC3=C2C#N)c1 (stereo unspecified),-6,3.2µM*,7.9µM*
COC(=O)CCC(=O)N1CCCC(CNS(=O)(=O)c2ccc(OC)cc2)C1 (stereo unspecified),x,8.9µM*,x
CN(C)c1ccc(S(=O)(=O)c2ccc(Cl)cc2)cc1,10,u,u
COc1ccc(C2C(C(=O)Nc3cccnc3)=C(C)Nc3nc(-c4ccccc4)nn32)cc1OC (stereo unspecified),1,x,x
COc1cccc(CNC(=O)Cn2cccc2)c1,-3,-1%,14µM*
CCSC1=C(C#N)C2(CCCCC2)C(C#N)=C(N)N1,-1,10µM*,-3%
CCc1c(C)nc(SCC(=O)Nc2ccc(Br)cc2)[nH]c1=O,-7,4%,14µM*
CN1CCN(C2=Cc3ccccc3Sc3cc(F)c(F)cc32)CC1,26,0%,25µM*
CCc1ccc(C(=O)COC(=O)C(Cc2c[nH]c3ccccc23)NC(=O)c2ccc(Br)cc2)cc1 (stereo unspecified),-7,x,x
CC1=NN(c2ccccc2)C(=O)/C1=C\c1cn(CCC#N)nc1-c1ccc(Cl)cc1,x,-5%,-17%
CC[C@@H]1C(c2ccccc2)=NN(c2ccccc2)[C@H]1C(=O)N1CCOC1=O,x,-13%,u
CCCCCn1c(CN2CCN(c3cccc(Cl)c3)CC2)nc2c1c(=O)[nH]c(=O)n2C,-5,u,-1%
O=C(NCc1cccc(Cl)c1)c1ccc2c(c1)OCO2,13,2%,-26%
SMILES,IMPase cell inh,ALDH1A1 block,HPGD block
O=C(COC(=O)CCC(=O)c1ccc(Cl)cc1)NC1CC1,x,0%,x
O=C(NCCN1C(=O)C2C3C=CC(C3)C2C1=O)Nc1ccccc1 (stereo unspecified),-5,13µM*,-13%
O=C(Cc1cccs1)N/N=C/C=C\c1ccco1,8,25µM*,-20%
COc1ccccc1-n1c(-c2cccnc2)n[nH]c1=S,-2,u,-14%
Cc1cc(O)c(-c2cc(C(=O)Nc3ccc(S(=O)(=O)N4CCOCC4)cc3)[nH]n2)cc1C,-1[1.84 µM],10%,-2%
CC(=O)N1CCN(c2ccccc2NC(=O)c2ccc(-c3cccc([N+](=O)[O-])c3)o2)CC1,x,14µM*,x
CCc1cc2c(-c3ccccc3)cc(=O)oc2cc1OC(=O)c1cccs1,x,-1%,3.2µM*
COC(=O)c1ccc(N=NN2CCCCC2)cc1,x,5%,x
CC(C)(C)CC(C)(C)NCC(=O)Nc1c2c(nc3ccccc13)CCC2,x,9.5µM*,x
O=Nc1c(O)n(Cc2cccc(Cl)c2)c2ccccc12,-3,u,-29%
COc1cc(/C=C/c2cc(OC(C)=O)c3ccccc3n2)c(OC(C)=O)c([N+](=O)[O-])c1,23,4%,-15%
COc1ccccc1CC1(C)NC(=O)N(CC(=O)Nc2cc(C)on2)C1=O (stereo unspecified),-6,12%,-8%
COc1cc(C(=O)NNC(=S)NC(=O)c2ccc(Cl)cc2)cc(OC)c1OC,x,19%,-26%
Cc1c(C(=O)OCc2ccccc2)[nH]c2c1C(=O)CC(c1ccco1)C2 (stereo unspecified),6,8.9µM*,-28%
O=C(Nc1cccc(C(=O)O)c1)/C(=C\c1ccccc1)NC(=O)c1cccc2ccccc12,x,-2%,x
CC(C(=O)NC1CCCC1)N(C(=O)c1snc(C(N)=O)c1N)c1ccc2c(c1)OCCO2 (stereo unspecified),-1,13µM*,-20%
Cc1ccc(S(=O)(=O)n2nc(OC(=O)C3CCCCC3)cc2N)cc1,4,u,-13%
O=C(Cn1cccc1C(=O)c1ccccc1)NCCCN1CCc2ccccc2C1,x,3%,x
CCc1ccccc1NC(=O)C1CCN(C(=O)c2ccc([N+](=O)[O-])cc2)CC1,x,-3%,x
CCCn1cc(SCC(=O)NCC2CCCO2)c2ccccc21 (stereo unspecified),0,u,u
O=C(Nc1cccc(-c2nc3ncccc3o2)c1)c1ccc(-c2cccc(Cl)c2Cl)o1,-9,x,x
O=C1c2ccccc2NC2(CCCC2)N1O,4,1%,20µM*
CC(=Nc1ccccc1)C1=C(O)CC(C)(C)CC1=O,x,3%,x
S=C(NCCc1c[nH]c2ccccc12)NC1CC1,x,3%,x
COc1ccccc1NC(=O)C1=C(C)NC(=O)NC1c1cccs1 (stereo unspecified),x,-10%,x
SMILES,IMPase cell inh,ALDH1A1 block,HPGD block
CCc1ccc(NC(=O)CCNS(=O)(=O)c2cccc3nonc23)cc1,12,22µM*,0%
O=C(CSc1nc2cccnc2n1Cc1ccccc1)NCc1ccco1,1,25µM*,32µM*
O=C(NCC1CCCO1)c1ccc2nc(N3CCCCC3)sc2c1 (stereo unspecified),1,u,u
O=C(CSc1n[nH]c(-c2cccnc2)n1)Nc1ccccc1,5[0.0738 µM],1%,10µM*
CCOC(=O)CSc1ncnc2c(C(=O)OCC)c3n(c12)CCC3,x,-4%,-6%
C=CCNC(=O)NC(=O)CSc1nnc(C(F)(F)F)n1C,x,9%,x
CNC(=S)N(Cc1ccc2c(c1)OCO2)C1CC(=O)N(c2ccc(F)cc2)C1=O (stereo unspecified),5,-2%,-6%
CC(=O)O[C@]1(C)CC[C@]23CC1C(C)(C)C2CC[C@@H]3C (stereo partly specified),x,-5%,-2%
CC1(C)CC(=O)C(C=NCc2ccc3c(c2)OCO3)=C(O)C1,10,-7%,-20%
CCc1ccc(NC(=O)c2cnn(-c3ccccc3)c2C2CCNCC2)cc1,x,4%,x
CSCCC1NC(=O)N(CC(=O)Nc2ccc(Br)cc2Br)C1=O (stereo unspecified),x,16%,x
CCCN(CCC)CC(O)CN(c1ccccc1)S(=O)(=O)c1ccc(C)cc1 (stereo unspecified),6,15%,-5%
CC(C)n1c(O)c(/C=C2\C=Nc3ccccc32)sc1=Nc1ccccc1,7,-2%,-9%
COCCOc1nc2c(c(=O)n(C)c(=O)n2C)n1Cc1cccc(OC)c1,3,u,-2%
O=C(CSc1nc(O)c(C/C=C/c2ccccc2)c(=O)[nH]1)Nc1cccc(F)c1,-4,x,x
CC(C)OC(=O)c1c(NC(=O)CCn2nnc3ccccc32)sc2c1CCCC2,10,25µM*,-27%

# From PubChem
